Measurements taken from publication PMC5540273 (PLoS ONE, 2017).

Key:
Settings in all cases: concentration: 1 μM, replicates: in singlicate; n = 1
SNARK = system: T1, SNARK
T1 construct: gene NUAK2

SNRK = system: SNRK
SRC = system: SRC
SRMS = system: SRMS
SRPK1 = system: SRPK1
SRPK2 = system: SRPK2
SRPK3 = system: SRPK3
STK16 = system: STK16
STK33 = system: STK33
STK35 = system: STK35
STK36 = system: STK36
STK39 = system: STK39
SYK = system: SYK
SgK110 = system: SgK110
TAK1 = system: T2, TAK1
T2 construct: gene MAP3K7

TAOK1 = system: TAOK1
TAOK2 = system: TAOK2
TAOK3 = system: TAOK3
TBK1 = system: TBK1
TEC = system: TEC
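Note: KINOMEscan kinase panel screen.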

Structure (SMILES) | %Inh (SNARK) | %Inh (SNRK) | %Inh (SRC) | %Inh (SRMS) | %Inh (SRPK1) | %Inh (SRPK2) | %Inh (SRPK3) | %Inh (STK16) | %Inh (STK33) | %Inh (STK35) | %Inh (STK36) | %Inh (STK39) | %Inh (SYK) | %Inh (SgK110) | %Inh (TAK1) | %Inh (TAOK1) | %Inh (TAOK2) | %Inh (TAOK3) | %Inh (TBK1) | %Inh (TEC)
CCn1cnc2c(NCc3ccccc3)ncnc21 [SKF-96418] | 0% | 0% | 0% | 26% | 0% | 47% | 18% | 0% | 0% | 0% | 0% | 16% | 0% | 0% | 0% | 0% | 27% | 0% | 17% | 0%
CN(c1ccc(NC(=O)Nc2cccc(Cl)c2)cc1)c1ccnc(N)n1.Cl [GW830707] | 0% | 0% | 15% | 3% | 3% | 0% | 8% | 6% | 2% | 0% | 0% | 0% | 2% | 0% | 19% | 0% | 8% | 0% | 0% | 0%
COc1ccc(NC(=O)c2ccoc2)cc1-c1ccc(C(=O)NCC2CC2)cc1 [GW810437] | 18% | 12% | 10% | 25% | 0% | 0% | 12% | 0% | 0% | 0% | 0% | 10% | 12% | 36% | 18% | 23% | 24% | 15% | 8% | 0%
Cn1cc(-c2ccc3c(c2)CCN3C(=O)Cc2cc(F)cc(F)c2F)c2c(N)ncnc21 [GSK2634140] | 28% | 8% | 10% | 0% | 34% | 0% | 0% | 0% | 0% | 0% | 0% | 0% | 41% | 0% | 48% | 0% | 0% | 0% | 17% | 0%
Cc1nn2c(=O)cc(N3CCO[C@H](C)C3)nc2n1Cc1cccc(Cl)c1Cl [GSK2373693] | 0% | 0% | 19% | 0% | 40% | 0% | 0% | 59% | 0% | 1% | 0% | 5% | 19% | 0% | 0% | 0% | 0% | 3% | 0% | 2%
CCNC(=O)/C=C/c1n[nH]c2cc(Sc3ccccc3C(=O)NC)ccc12 | 42% | 5% | 7% | 7% | 63% | 0% | 37% | 10% | 0% | 48% | 35% | 0% | 20% | 15% | 26% | 0% | 0% | 8% | 13% | 0%
Cl.O=C(Nc1ccc(Oc2ccc3[nH]c(NC(=O)c4ccco4)nc3c2)cc1)Nc1cc(C(F)(F)F)ccc1F [GW683134] | 0% | 0% | 23% | 0% | 51% | 0% | 100% | 0% | 76% | 6% | 0% | 12% | 31% | 0% | 89% | 0% | 0% | 0% | 0% | 13%
Fc1cc(Cl)ccc1Nc1ccnc2cc(-c3ccc(CN4CCOCC4)o3)ccc12 [GW560109] | 0% | 7% | 99.2% | 15% | 35% | 0% | 10% | 0% | 6% | 92.1% | 0% | 10% | 16% | 3% | 0% | 0% | 0% | 0% | 0% | 76%
Cc1ccc(NC(=O)c2ccc(Cl)c(Cl)c2)cc1-c1ccc(C(=O)Nc2ccncc2)cc1 [GSK1398460] | 9% | 0% | 23% | 0% | 34% | 0% | 14% | 14% | 0% | 0% | 0% | 0% | 21% | 4% | 12% | 0% | 0% | 0% | 23% | 15%
